The text below walks through data of PubChem BioAssay AID652065 (The Scripps Research Institute Molecular Screening Center, 2013).

Out of some 4,300 compounds screened, about 3,000 (70%) were called active. The set was probably picked from earlier hits. The list is a sample of the results. A number with no mark means an inactive call.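 The calls were made as follows: active = inhibition above a per-plate cutoff, the mean inhibition of sample wells plus 3 SD (cut at about 35% in these data); inactive = the rest.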

The inhibition is the drop in the measured response relative to a control, in per cent.

This test can be described thus: small molecules binding CAG repeat RNA – biochemical, fluorescence, confirmation (AID 652065).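 Also: loss of TO-PRO-1 fluorescence as compound displaces dye from 1x1 AA loop RNA; 0% = DMSO only wells and 100% = 100 µM mitoxantrone.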 Particulars: r(CAG) RNA repeat, TO-PRO-1 dye displacement fluorescence; at 3 µM; active compounds read high.
For `CC/C(=N\NC(=O)c1ccccc1O)c1c(O)n(Cc2ccccc2)c(=O)[nH]c1=O`, the inhibition is 75.3% (active).

For the compound `COc1ccc2c(c1)[C@@]13CCCCC1[C@@H](C2)NCC3` (some centres not stated), the inhibition is -0.72%.

For the compound `O=C1NC(=O)N(c2ccccc2)C(=O)/C1=C/c1ccc([N+](=O)[O-])s1`, the inhibition was 61.7% (active).

Turning to `O=C1CC(=O)N(Cc2ccccc2)C(=O)N1CCCCCCN1C(=O)CC(=O)N(Cc2ccccc2)C1=O`, the inhibition was 54.7% (active).

In the case of `COc1cccc(N2C(=O)NC(=O)/C(=C\c3ccc([N+](=O)[O-])s3)C2=O)c1`, the inhibition is 48% (active).

As to `COc1ccc(N2C(=O)/C(=C/c3ccco3)C(=O)NC2=S)cc1`, the inhibition was 87% (active).

Regarding `O=C1NC(=O)N(Cc2ccco2)C(=O)/C1=C\c1ccc(-c2ccc(F)cc2)o1`, the inhibition is 20.4%.
